Measured values: PubChem BioAssay (NCI)
Compounds without any hit were thinned out: in the full panel of roughly 79,000, 15% have a hit. Calls of active or inactive are those of the source. No stated cut-off is given here; in the data, active means growth inhibition above about 70%; inactive means the rest.

Key:
[1] = NCI Yeast Anticancer Drug Screen. Data for the rad50 strain (AID 155);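 further: 0% = growth of vehicle-only cultures of the same strain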; details: S. cerevisiae rad50 strain growth inhibition; at 50.0 µM; stronger effect = higher value
Procedure, shortened: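 Inhibition values express reduced yeast growth in compound-treated cultures relative to vehicle-treated controls.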

[2] = NCI Yeast Anticancer Drug Screen. Data for the mec2-1 strain (AID 157); details: S. cerevisiae mec2-1 strain, at 50.0 µM, stronger effect = higher value
Procedure, shortened: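 Mutant yeast (mec2-1) grown with compound; growth inhibition relative to vehicle control reported.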

[3] = NCI Yeast Anticancer Drug Screen. Data for the sgs1 mgt1 strain (AID 161);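 further: 0% = growth of cultures given vehicle only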; details: S. cerevisiae sgs1 mgt1 strain, at 50.0 µM, stronger effect = higher value
Procedure, shortened: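 Yeast cells carrying a defined DNA-repair defect were exposed to test compounds. Growth inhibition was measured relative to vehicle-treated controls.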

[4] = NCI Yeast Anticancer Drug Screen. Data for the cln2 rad14 strain (AID 165);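 further: 0% = growth equal to vehicle treated cultures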; details: S. cerevisiae cln2 rad14 strain, at 50.0 µM, stronger effect = higher value
Procedure, shortened: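 Readout is yeast growth inhibition versus vehicle-treated controls, using a strain with cln2 and rad14 alterations exposed to compound.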

[5] = NCI Yeast Anticancer Drug Screen. Data for the bub3 strain (AID 167); details: S. cerevisiae bub3 mutant strain, at 50.0 µM, stronger effect = higher value
Procedure, shortened: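 Steps: expose the mutant yeast strain to compound; grow alongside vehicle-treated cultures; measure growth; express inhibition against the vehicle cultures.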

[6] = NCI Yeast Anticancer Drug Screen. Data for the mlh1 rad18 strain (AID 175); details: S. cerevisiae mlh1 rad18 strain growth inhibition; at 50.0 µM; stronger effect = higher value
Procedure, shortened: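 Genetically defined yeast (DNA repair-deficient) exposed to compounds; growth inhibition determined relative to vehicle.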

Measured: growth inhibition

C/C(=C(/O)c1ccc(Cl)cc1)c1nc2cc(Cl)cc([N+](=O)[O-])c2[nH]c1=O
inactive: [1] 37% | [2] 43.3% | [3] 24.6% | [4] -4.55% | [5] 18.9% | [6] 53.5%

O=S1(=O)OCCOS(=O)(=O)C1I
inactive: [1] -8.1% | [2] -30.2% | [3] -12.4% | [4] 11.3% | [5] -21.5% | [6] -29.6%

NNC(=O)C(CSC(c1ccccc1)(c1ccccc1)c1ccccc1)NC(=O)OCc1ccccc1 (stereo unspecified)
active: [1] 87.1% | [2] 86% | [3] 94.8% | [4] 83.6% | [5] 89% | [6] 95.2%

CCNc1nc2c(ncn2C2CC(O)C(COP(=O)(O)O)O2)c(=O)[nH]1 (stereo unspecified)
inactive: [1] 18.9% | [2] 15.2% | [3] 27.3% | [4] 11.8% | [5] 13.2% | [6] -16.1%

CC(C)OC(=O)Nc1cccc(NC(=O)OCCCl)c1
inactive: [1] 7.1% | [2] -3.65% | [3] 9.15% | [4] -9.85% | [5] -8.8% | [6] -7.1%

O=C(O)COc1ccc2ccccc2c1
inactive: [1] -15.4% | [2] 3.55% | [3] -22.9% | [4] -14.8% | [5] 4.15% | [6] 2.1%

O=C(CN1CCCCC1)c1ccc(CCc2ccc(C(=O)CN3CCCCC3)cc2)cc1
inactive: [1] 35% | [2] 11.3% | [3] 33.9% | [4] -61.1% | [5] 6.5% | [6] 32.2%

O=P1(C(c2ccccc2)c2ccccc2)OC2CC(Cl)CC(C2)O1 (stereo unspecified)
inactive: [1] 4.9% | [2] -1.85% | [3] -6.9% | [4] -46.8% | [5] 0.25% | [6] -11.9%

O=C1c2ccccc2C(=O)N1CC(F)(F)F
inactive: [1] -11.9% | [2] -4.75% | [3] -9.5% | [4] 8.25% | [5] 5.6% | [6] -12.3%

O=C(N/N=C/C=C/c1ccccc1)c1ccccc1O
inactive: [1] -1.8% | [2] 43% | [3] 56.2% | [4] -31.7% | [5] 43.4% | [6] 29.6%

COc1ccccc1C1CCCCC1OS(=O)(=O)c1ccc(C)cc1 (stereo unspecified)
inactive: [1] -1.15% | [2] 3.45% | [3] -18.4% | [4] -9.65% | [5] 12.2% | [6] -9.8%

COC(=O)c1cc(Cl)ccc1Br
inactive: [1] 17.4% | [2] 14.1% | [3] -0.05% | [4] 14.8% | [5] -3.85% | [6] 43%

CC(C)OC(=O)C1=C(C(=O)OC(C)C)CCCC1
inactive: [1] 4.8% | [2] 21.6% | [3] 4.4% | [4] 13.2% | [5] 3.1% | [6] 13.7%

Cc1ncc([N+](=O)[O-])n1CCSC(N)=O
inactive: [1] -6.75% | [2] -13.6% | [3] -11.2% | [4] 11.4% | [5] 16.8% | [6] 33.5%

CC(C)C1CCC2(C)C(CCC3C4(C)CCCC32OC4=O)C1 (stereo unspecified)
inactive: [1] -17.7% | [2] -13.6% | [3] -4.8% | [4] -27.2% | [5] -0.15% | [6] 23.7%

O=C1c2cccc3cccc(c23)C1(O)S(=O)(=O)O (stereo unspecified)
inactive: [1] 4.6% | [2] -2.1% | [3] 0.85% | [4] -13.8% | [5] 21.5% | [6] 6.95%

CN=c1ss/c(=N\C(=S)N(C)C)n1C
inactive: [1] -0.2% | [2] -10.5% | [3] -21.6% | [4] 28% | [5] -11.5% | [6] 6.8%

COC(=O)C1=C(C)NC(C)=C(C(=O)OC)C1c1cccc(NO)c1
inactive: [1] 9.6% | [2] 16.4% | [3] 47.4% | [4] 24% | [5] 43.3% | [6] 2.85%

CC(=O)c1cccc(NC(=O)Nc2ccc(Nc3ccccc3)cc2)c1
inactive: [1] 3.8% | [2] 6.5% | [3] 5.6% | [4] 2.6% | [5] 21.8% | [6] -0.8%

N#CCC(=O)N/N=C1\C(=O)N(c2ccc(Cl)cc2)C(=O)C(=O)C1c1nc2ccccc2o1 (stereo unspecified)
inactive: [1] 22.4% | [2] -11.8% | [3] 0.4% | [4] 16.5% | [5] 1.35% | [6] 8.45%

Cc1nc(N)c(-c2ccccc2)s1
inactive: [1] 18.1% | [2] -15.9% | [3] 7.2% | [4] -11.2% | [5] -7.85% | [6] 11.9%

CC(=O)Nc1nc(Cl)c2ncn(C3OC(COC(=O)c4ccccc4)CC3OC(=O)c3ccccc3)c2n1 (stereo unspecified)
inactive: [1] 10.2% | [2] 3.1% | [3] -8.8% | [4] 2.6% | [5] 10.6% | [6] 4.5%

O=C(O)CCC(=O)Nc1cc(C(F)(F)F)ccc1Cl
inactive: [1] 24.1% | [2] 13.7% | [3] 7.8% | [4] 25.1% | [5] 14.8% | [6] 7.5%

Nc1ccc(Cn2ccc(=O)[nH]c2=O)cc1
inactive: [1] -14.4% | [2] 3.2% | [3] 0.25% | [4] -26.9% | [5] -11.2% | [6] -0.8%

COC(=O)c1cccc(Cl)n1
inactive: [1] 4.7% | [2] -16.8% | [3] -6.95% | [4] 1.05% | [5] 10.4% | [6] 7.85%

Cc1ccc(C)c2c3c(sc12)CCCC3
inactive: [1] -7.85% | [2] -5.4% | [3] -7.15% | [4] -17.2% | [5] 0.45% | [6] 2.95%

CCCCC(=CC(C)(C)C)CCCC
inactive: [1] 22.9% | [2] -2.4% | [3] -7.7% | [4] 7.95% | [5] 20.6% | [6] 14.5%

Cc1cc(C)n2ncc(Br)c2n1
inactive: [1] 26.2% | [2] 13.1% | [3] 14.2% | [4] -35% | [5] 12.9% | [6] 8.15%

CC(C)(C)c1cc(C(c2ccc3c(c2)OCO3)N2CCOCC2)c(O)c(C(C)(C)C)c1 (stereo unspecified)
inactive: [1] 12.3% | [2] -12.3% | [3] -2.05% | [4] 14.8% | [5] 13.1% | [6] 16.9%

Nc1ccc(S(=O)(=O)c2ccc(Nc3ccnc4cc(Cl)ccc34)cc2)cc1
inactive: [1] 23.1% | [2] 13.6% | [3] 5.05% | [4] 7.55% | [5] 1.6% | [6] 12.8%

COc1ccc(-c2coc3c4c(c5c(c3c2=O)OC(C)(C)CC5)OC(C)(C)C=C4)cc1OC
inactive: [1] 11.3% | [2] 10.8% | [3] 15.7% | [4] 38% | [5] 18.1% | [6] 39.5%

NC(CCC(=O)OCCn1c2ccccc2c2ccccc21)C(=O)O (stereo unspecified)
inactive: [1] -1.9% | [2] -2.4% | [3] 3.3% | [4] -2.1% | [5] 18.1% | [6] 3.95%

COc1ccc(N(Cc2ccc(C)o2)C(=S)Nc2ccccc2)cc1
inactive: [1] -3.6% | [2] -5.4% | [3] 9.7% | [4] 8.9% | [5] 36% | [6] 7.05%

O=C(NCCCCN1CCCC1)C(c1cc2ccccc2s1)C1CCCCC1 (stereo unspecified)
inactive: [1] 20.1% | [2] 9.25% | [3] 42.2% | [4] 4.25% | [5] 24.2% | [6] 33.1%

CCC(=O)/C=C/c1ccccc1O
inactive: [1] 11.6% | [2] 9.55% | [3] 31.4% | [4] 17.4% | [5] 20.4% | [6] 13.3%

Cc1cc2c(C(C)C)c(O)c(O)c(C=Nc3cccc(O)c3)c2c(O)c1-c1c(C)cc2c(C(C)C)c(O)c(O)c(C=Nc3cccc(O)c3)c2c1O
inactive: [1] 27.8% | [2] 26% | [3] 44% | [4] 46.1% | [5] 50.8% | [6] 58.3%

C[C@H](CCc1nc(C#N)c(N)o1)[C@H]1CC[C@H]2[C@@H]3CCC4C[C@@H](O)CC[C@]4(C)[C@H]3C[C@@H](O)[C@]12C (stereo partly specified)
active: [1] 87% | [2] 91.6% | [3] 86% | [4] 87.7% | [5] 84%
inactive: [6] 46%

COc1cc(COC(=O)c2ccc(CSc3ccc(Cl)cc3)o2)cc(OC)c1OC
inactive: [1] -19.4% | [2] -33% | [3] -0.75% | [4] -8.4% | [5] -13.9% | [6] -10.8%

O=C1OCc2nc3c(c(-c4ccccc4C(F)(F)F)c21)C(=O)OC3
inactive: [1] -40.1% | [2] -66.6% | [3] -59.3% | [4] -0.85% | [5] -35.4% | [6] -39%

COc1cccc2c1C(=N)c1c(O)c3c(c(O)c1C2=O)C[C@@](O)(C(=O)CO)C[C@@H]3OC1CC(N)C(O)C(C)O1 (stereo partly specified)
inactive: [1] 55.4% | [2] 23.2% | [3] -8.7% | [4] 22.4% | [5] -16.9% | [6] -13.9%

Oc1ccccc1/C=N\Sc1ccc(Br)cc1
inactive: [1] 23.9% | [2] 13.8% | [3] 22% | [4] 4.25% | [5] 3.95% | [6] 17%
